TDP1 block: qHTS Assay for Inhibitors of Tyrosyl-DNA Phosphodiesterase (TDP1). recombinant TDP1, AlphaScreen DNA substrate cleavage. AID 485290, 2010. Potency, µM (titrated, usually from 130 µM), for inactives: at the top dose activity change, negative = inhibition, hits mostly inhibitors. 350,000 tested, 0.28% active. Tyrosyl-DNA phosphodiesterase 1 (Homo sapiens), Q9NUW8; note: potency is the fitted concentration of half-maximal effect; nearly all actives have a fitted effect of over 40% in size
Target sequence (Q9NUW8 whole entry, looked up): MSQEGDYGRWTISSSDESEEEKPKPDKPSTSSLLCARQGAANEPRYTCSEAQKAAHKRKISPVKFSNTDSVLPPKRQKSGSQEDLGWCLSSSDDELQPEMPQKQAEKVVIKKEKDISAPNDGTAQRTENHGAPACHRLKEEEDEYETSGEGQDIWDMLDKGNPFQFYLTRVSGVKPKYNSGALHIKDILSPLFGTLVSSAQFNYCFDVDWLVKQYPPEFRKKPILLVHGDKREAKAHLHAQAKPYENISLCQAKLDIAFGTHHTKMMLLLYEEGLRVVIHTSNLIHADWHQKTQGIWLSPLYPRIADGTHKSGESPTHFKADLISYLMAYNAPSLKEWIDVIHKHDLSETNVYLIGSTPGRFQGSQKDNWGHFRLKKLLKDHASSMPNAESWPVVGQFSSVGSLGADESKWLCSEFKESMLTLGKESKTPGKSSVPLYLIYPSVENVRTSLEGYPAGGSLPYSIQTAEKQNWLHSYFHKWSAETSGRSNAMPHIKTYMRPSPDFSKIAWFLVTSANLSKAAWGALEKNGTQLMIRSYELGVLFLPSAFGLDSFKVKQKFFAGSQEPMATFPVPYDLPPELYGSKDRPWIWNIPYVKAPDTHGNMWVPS
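Tdp1 1 nM final; 15 min RT w/ cpd; substrate 15 nM, 5 min; beads 10 ug/ml, 10 min; AlphaScreen read. Neg ctrl: no enzyme.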
ELG1 DNA repair: qHTS screen for small molecules that inhibit ELG1-dependent DNA repair in human embryonic kidney (HEK293T) cells expressing luciferase-tagged ELG1. 330,000 tested, 2.3% active. Potency, µM (doses to about 46.1 µM), for inactives: top-dose activity change, negative = inhibition, actives largely listed as inhibitors. HEK293T ELG1-luciferase reporter, luminescence, 16 h; DNA damage induced by 5-fluorouridine; note: potency is the fitted concentration of half-maximal effect; nearly all actives have a fitted effect of over 55% in size
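5-Fluorouridine DNA damage + compound/DMSO, 2,000 cells/well, 16 h, 37 °C/5% CO2. ONE-Glo, 30 min RT, luminescence. Readout = decrease in reporter signal.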
TDP1 cell noCPT: qHTS for Inhibitors of human tyrosyl-DNA phosphodiesterase 1 (TDP1): qHTS in cells in absence of CPT | DT40 Tdp1-/- hTDP1 cells, no CPT, ATP luminescence, 48 h | Potency, µM (titrated, usually from 46.2 µM), for the others: top-dose activity change, negative = growth inhibition, hits mostly inhibitors | 420,000 tested, 15% active | AID 686978, 2013; note: potency is the fitted concentration of half-maximal effect; nearly all actives have a fitted effect of over 55% in size
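Cells were dispensed at 400 per well, compounds added by pin tool, plates incubated ≥48 hr at 37 °C, then CellTiter-Glo added for 30 min at room temperature before luminescence reading. Line: DT40 Tdp1-/- complemented with hTDP1; camptothecin omitted.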
TDP1 cell CPT: qHTS for Inhibitors of human tyrosyl-DNA phosphodiesterase 1 (TDP1): qHTS in cells in presence of CPT | chicken DT40 Tdp1-/-;hTDP1 cells + 20 nM CPT, ATP luminescence, 48 h | Potency, µM (doses to about 46.2 µM), for the others: top-dose activity change, negative = growth inhibition, actives largely listed as inhibitors | 420,000 tested, 12% active; note: potency is the fitted concentration of half-maximal effect; nearly all actives have a fitted effect of over 55% in size
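Chicken DT40 Tdp1-/- cells stably complemented with human TDP1 were seeded at 400 cells/well in medium containing 20 nM camptothecin, exposed to pin-transferred compounds, and grown at 37 °C for at least 48 hr. Viability was read as ATP luminescence.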
IL-1B inflam inh: qHTS for Inhibitors of Inflammasome Signaling: IL-1-beta AlphaLISA Primary Screen; 360,000 tested, 4.7% active; AID 743279, 2014; activity change, % at 57.5 µM; THP-1 LPS/ATP IL-1B secretion, AlphaLISA, 16 h; stronger effect = lower value; in the data active = activity change below about -50%; inconclusive = mostly about -30% to -49%
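THP-1 cells pretreated 1 hr with compounds (up to 57.5 uM final), then stimulated with LPS (250 ng/mL final) plus ATP (1.25 mM final); secreted IL-1B measured by AlphaLISA after 16 hr, decreased signal indicating inhibition.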
Giardia kill: Small Molecules that selectively kill Giardia lamblia: qHTS; Giardia lamblia trophozoite viability; AID 540267, 2011; 340,000 tested, 0.15% active; activity change, % at 7.66 µM, hits read low; in the data active = activity change below about -80%; inconclusive = between about -30% and that limit;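 note: parasites exposed to compound for two days anaerobically before the ATP read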
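Compounds were tested on trophozoites seeded at 100 cells/well and held 48 hrs at 37 deg C anaerobically. An ATP-based luminescent kit measured the remaining live cells.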
* marks the source's active call; other numbers are inactive results; ? = inconclusive; . = no result given; [ ] = dose if it differs, or a comment. Rows were chosen to be rich in hits. Some 19% of all compounds tested hit in one or more screens of this group. Unless noted, calls come from the whole dose curve; as a rule, active = well fitted curve in the direction sought with a large enough effect; inconclusive = small, poorly fitted or top-dose-only effect, or another doubt; inactive = no such curve, though single readings can be large; an effect the other way counts as inactive or inconclusive. % is set by controls: 0 for no effect and ±100 for the full control effect.

SMILES | TDP1 block | ELG1 DNA repair | TDP1 cell noCPT | TDP1 cell CPT | IL-1B inflam inh | Giardia kill
Cc1ccc(C(=O)Nc2cccnc2)cc1[N+](=O)[O-] | 3% | -1% | 4% | -14% | -16 | -1
CCCNC(=O)c1ccc(N2CCC3(CC2)CC(c2ccccc2)=NO3)c(N)c1 | . | -17% | ? | ? | 0 | -1
COc1ccc(NC(=O)CN2C(=O)CC(c3ccco3)Sc3ccccc32)cc1OC (stereo not given) | 1% | . | . | . | . | .
O=C(COc1ccc(Br)cc1CO)Nc1ccc(S(=O)(=O)N2CCCC2)cc1 | -3% | ? | ? | ? | -57* | 8
COC(=O)N[C@@H](/C=C/c1ccccc1)/C(C(=O)OC)=C(\C)NCc1ccccc1 | 2% | . | . | . | . | .
O=C(CN1C(=O)S/C(=C\c2ccc(F)cc2)C1=O)Nc1cccc(S(=O)(=O)NCc2ccco2)c1 | -1% | -3% | ? | ? | ? | 6
CCNC(=O)C1(C)CCCN1C(=O)c1cc(C)on1 (stereo not given) | . | . | -1% | 12% | 2 | .
C[C@@]12C(=O)Nc3ccc(F)cc3C(=O)N1[C@H]1c3ccccc3OC[C@@H]1[C@@H]2c1ccccc1 | 0% | 12% | -10% | ? | ? | -16
CCOC(=O)c1ccc(N2C(=O)c3[nH]nc(-c4ccc(OC)cc4)c3C2c2cccc(O)c2)cc1 (stereo not given) | 5% | . | 21µM* | 18µM* | . | .
Cc1nn2c(N3CCN(C4CCCC4)CC3)cc(C(C)(C)C)nc2c1-c1ccccc1 | -5% | 1% | -9% | -15% | 7 | -5
Cc1ccc(C)c(NS(=O)(=O)c2ccc3c4c(cccc24)C(=O)N3)c1 | 2%[12.3 µM] | . | 15µM* | ? | . | .
COc1cccc(C2CC(c3ccccc3)=NN2S(=O)(=O)c2ccc(C)cc2)c1OC (stereo not given) | 5% | -11% | ? | ? | -8 | 0
COc1ccc(N2CCN(C(=O)CSc3nnc(-c4cccnc4)n3-c3ccccc3)CC2)cc1 | 9% | ? | -21% | -28% | -18 | -11
CCN(C(=O)c1cc2c(=O)[nH]c3ccc(C)cc3c2s1)c1ccc(OC)cc1 | 4% | ? | 9.2µM* | 29µM* | -10 | 20
Cc1cccc(C)c1OC(=O)CSc1nnc(CNC(=O)c2ccccc2)o1 | 9% | . | -10% | -8% | . | .
CCCCCCCCCCOC(=O)Cn1c(COc2ccccc2C)[n+](C)c2ccccc21 | . | ? | 1µM* | 1.6µM* | -97* | 18
CCN(C(=O)c1cc(Cl)ccc1OC)c1ccccc1C | -2% | -14% | 21µM* | ? | 29 | 22
Cc1cccc(OCC(=O)Nc2cccc(C(=O)OCc3cc(=O)n4nc(C(C)C)sc4n3)c2)c1 | 6% | . | 12µM* | ? | . | .
COc1ccc(C2CC2C(=O)c2ccccn2)cc1 (stereo not given) | 6% | ? | 3% | 11% | -14 | -7
CC(=O)Nc1ccc(NC(=S)NC(=O)c2ccc(-c3ccccc3)cc2)cc1 | . | . | -6% | -3% | 6 | -8
FC(F)(F)c1nnc(Nc2ccc(Cl)cc2)s1 | . | 10µM* | ? | ? | -7 | -6
COc1ccc2c(c1)CC/C(=C/c1ccncc1)C2=O | 3% | -24% | 16µM* | 16µM* | -105* | -19
CCOC(=O)C1CCN(C(=O)c2c(-c3ccccc3)noc2C)CC1 | 7% | -8% | -25% | 13% | -73* | 4
COc1ccccc1C1CN(CC(=O)N2CCC(C(O)c3ccccn3)CC2)Cc2ccccc2O1 (stereo not given) | . | . | ? | -8%[9.04 µM] | . | .
COc1cccc(-n2nnnc2SCC(=O)Nc2cccc(NC(C)=O)c2)c1 | 6% | ? | -19% | -19% | ? | -8
SMILES | TDP1 block | ELG1 DNA repair | TDP1 cell noCPT | TDP1 cell CPT | IL-1B inflam inh | Giardia kill
c1ccc2c(c1)ccn2-n1ccc2ccccc21 | . | . | 13µM* | -54% | . | .
CC(=O)Nc1ccc(NC(=O)CSc2ccc3nnc(CCNS(=O)(=O)c4ccc(C)cc4)n3n2)cc1 | 1% | -2% | 29% | -12% | 15 | -22
Cc1ccn2c(C(=O)NNC(=O)Nc3ccc(Cl)cc3)c(C)nc2c1 | 5% | 0% | 1% | -8% | -8 | 9
CCN1CCCC1CNC(=O)c1cnn(-c2nccc(-c3cc4ccccc4o3)n2)c1C1CC1 (stereo not given) | . | . | 4.1µM* | ? | . | .
CC(CCc1ccccc1)NC(=O)/C=C/c1ccc(Cl)cc1 (stereo not given) | 3% | ? | -20% | 6% | -79* | 1
N#C/C(=C\c1ccc(-c2ccc(C(=O)O)cc2)o1)C(=O)NCC1CCCO1 (stereo not given) | 56µM* | ? | -27% | 0% | -11 | -5
CCCCN(C)CCNC(=O)c1cc2c(-c3ccccc3F)nn(C)c2s1 | . | ? | ? | -12% | -97* | 5
CCOc1ccc(-c2nnc(SCC(=O)Nc3cccc(OC)c3)nc2-c2ccc(OCC)cc2)cc1 | 3% | . | -7% | -13% | . | .
COc1cc(/C=N/NC(=O)c2ccccn2)ccc1OC(=O)c1ccc(Br)cc1 | 1% | ? | ? | 18µM* | 0 | -8
c1ccc2c(c1)[nH]c1c(N3CCOCC3)ncnc12 | 0% | ? | 13µM* | 16µM* | -17 | -5
Cn1cc(CN2CCCC(C(=O)c3nccn3C)C2)c(-c2cccc(Cl)c2)n1 (stereo not given) | 5% | -4% | ? | 22% | 5 | -7
O=C1NC[C@@H](CCCCN2C[C@H](Cc3ccc(O)cc3)N(CCc3ccccc3)C(=O)C2=O)N(Cc2ccccc2)C1=O | . | . | -20% | 9% | -5 | .
CC[N+]1(C)CC2CCC(C)(C1)C2(C)C (stereo not given) | 10% | 7% | -24% | -10% | -4 | -20
Cc1ccc2nc(-c3ccc(SCC(=O)Nc4ccc5c(c4)OCCO5)nc3)[nH]c2c1 | -8% | ? | -59% | ? | -15 | -12
CCOc1ccccc1NC(=O)CCCc1nc(-c2ccccc2Cl)no1 | -1% | . | ? | 13µM* | . | .
